This note sets out measurements from PubChem BioAssay (EPA / NIEHS).

Test [1] addresses Myc proto-oncogene protein (Homo sapiens) (UniProt P01106). Briefly: ATG_Myc_CIS: Attagene CIS-FACTORIAL HepG2 Assay for human Myelocytomatosis (Myc) Proto-Oncogene Transcription Factor (AID 2282990). The conditions noted are these: HepG2, Attagene cis-reporter transcription factor activity; actives raise or lower the signal. A digest of the protocol:
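Cells of the HepG2 human liver line bear multiple cis-driven reporter transcription units. Reporter mRNA after 24 h exposure is reverse-transcribed, amplified, labelled and resolved by capillary electrophoresis, with gain- or loss-of-signal fitting relative to DMSO.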

Test [2] is described as follows: ATG_NF_kB_CIS: Attagene CIS-FACTORIAL HepG2 Assay for human Nuclear Factor Kappa B (NF-kB) (AID 2282991). The conditions noted are these: HepG2 Attagene cis-factorial NF-kB reporter mRNA; actives raise or lower the signal. A digest of the protocol: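 Readout is reporter transcript level, gain or loss versus DMSO, measured 24 h post-dose via RT-PCR, fluorescent labelling and capillary electrophoresis. Human HepG2 liver cells carried transiently transfected CIS reporter constructs reflecting endogenous factors.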

Test [3] in a line: ATG_NRF2_ARE_CIS: Attagene CIS-FACTORIAL HepG2 Assay for human Nuclear Factor Erythroid 2 Related Factor 2 (NFR2) response to Antioxidant Response Elements (ARE) (AID 2282992). The conditions noted are these: HepG2 Attagene ARE/NRF2 reporter, transcription factor activity; actives raise or lower the signal. A digest of the protocol: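 Endogenous transcription factor activity in human liver HepG2 cells is tracked via a cis-element-driven reporter within a multiplexed set. mRNA induction is read by RT-PCR and capillary electrophoresis after 24 h, with DMSO as baseline.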

Test [4] in a line: ATG_Oct_MLP_CIS: Attagene CIS-FACTORIAL HepG2 Assay for human Octamer-Binding Transcription Factor (Oct) (AID 2282993). The conditions noted are these: HepG2 Attagene cis-factorial Oct reporter, mRNA; actives raise or lower the signal. A digest of the protocol: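 HepG2 cells transiently transfected with cis-element-driven reporter transcription units (endogenous TF activity); 24 h compound exposure. Reporter mRNA quantified by RT-PCR, 6-FAM labelling, HpaI digestion and capillary electrophoresis; bidirectional fit versus DMSO baseline.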

The target in test [5] is Peroxisome proliferator-activated receptor gamma (Homo sapiens) (UniProt P37231). Briefly: ATG_PPARg_TRANS: Attagene TRANS-FACTORIAL HepG2 Assay for human Peroxisome Proliferator-activated Receptor-gamma (PPARg) (AID 2283007; active = hit-call score of the fitted dose curve at least 0.9, where 1 is the maximum). A digest of the protocol: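 After 24 h of chemical exposure, transfected HepG2 cells carrying PPARγ-Gal4 chimera reporter constructs are lysed for RNA. Reporter transcripts are measured by RT-PCR and capillary electrophoresis with fluorescent labelling, and gain of signal is fitted versus DMSO.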
Peroxisome proliferator-activated receptor gamma (Homo sapiens), sequence (P37231 whole entry, looked up, the tested form may be a part): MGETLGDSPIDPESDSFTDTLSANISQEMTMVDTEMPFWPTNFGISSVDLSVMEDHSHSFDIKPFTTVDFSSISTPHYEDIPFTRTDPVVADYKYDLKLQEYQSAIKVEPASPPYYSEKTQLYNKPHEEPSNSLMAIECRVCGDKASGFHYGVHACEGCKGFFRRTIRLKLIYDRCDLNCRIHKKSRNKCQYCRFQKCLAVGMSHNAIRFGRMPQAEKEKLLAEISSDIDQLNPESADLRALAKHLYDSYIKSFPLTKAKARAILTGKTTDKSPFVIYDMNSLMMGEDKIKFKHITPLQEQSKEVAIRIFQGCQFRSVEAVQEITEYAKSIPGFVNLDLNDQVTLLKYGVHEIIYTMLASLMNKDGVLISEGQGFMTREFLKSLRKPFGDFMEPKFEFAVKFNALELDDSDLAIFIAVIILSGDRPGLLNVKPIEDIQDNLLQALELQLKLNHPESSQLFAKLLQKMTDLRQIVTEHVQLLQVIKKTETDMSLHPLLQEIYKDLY

In test [6] the target is Nuclear receptor subfamily 1 group I member 2 (Homo sapiens) (UniProt O75469). Briefly: ATG_PXR_TRANS: Attagene TRANS-FACTORIAL HepG2 Assay for human Pregnane X Receptor (PXR) (AID 2283008; active = hit-call score of the fitted dose curve at least 0.9, where 1 is the maximum). A digest of the protocol:
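HepG2 transfected (FuGene 6) with GAL4-UAS reporter units + PXR-Gal4 chimera; dosed 24 h. Total RNA → oligo(dT) RT → PCR → 6-FAM primer extension → HpaI cut → CE. Gain-of-signal vs DMSO.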

Test [7] deals with human Retinoic Acid Receptor gamma (RARg), RARG (gene 5916) (UniProt P13631). Briefly: ATG_RARg_TRANS: Attagene TRANS-FACTORIAL HepG2 Assay for human Retinoic Acid Receptor gamma (RARg) (AID 2283009; active = hit-call score of the fitted dose curve at least 0.9, where 1 is the maximum). A digest of the protocol:
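Transactivation of exogenous RARg-Gal4 fusion measured as reporter transcript induction after 24 h in transfected HepG2 cells. RNA reverse-transcribed, amplified, fluorescently labeled and resolved by capillary electrophoresis; increase relative to DMSO.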

Test [8] has as its target Retinoic acid receptor RXR-alpha (Homo sapiens) (UniProt P19793). Kind of test: ATG_RXRa_TRANS: Attagene TRANS-FACTORIAL HepG2 Assay for human Retinoid X Receptor alpha (RXRa) (AID 2283012; active = hit-call score of the fitted dose curve at least 0.9, where 1 is the maximum). A digest of the protocol:
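TRANS format reporting activity of exogenous RXRa-Gal4 chimera in transiently transfected HepG2, 24 h exposure. Reporter transcripts quantified by RT-PCR with capillary electrophoresis, with gain of signal scored relative to DMSO.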

For test [9], the target named is Cellular tumor antigen p53 (Homo sapiens) (UniProt P04637). Kind of test: ATG_p53_CIS: Attagene CIS-FACTORIAL HepG2 Assay for human p53 Transcription Factor (AID 2282994). The note with it: HepG2 p53 cis-element reporter, Attagene mRNA; actives raise or lower the signal. A digest of the protocol:
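Steps: transfect HepG2 with multiplexed cis reporter constructs; dose chemicals 24 h; extract RNA, reverse-transcribe, PCR-amplify reporter sequences; FAM-label, HpaI-digest, resolve fragments by CE. Activity fitted both directions relative to DMSO.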

Test [10] can be described thus: BSK_3C_TissueFactor: BioMAP Diversity Plus: 3C Assay for Tissue Factor Biomarker Activity (AID 2282997). The conditions noted are these: BioMAP 3C HUVEC, tissue factor biomarker readout; actives raise or lower the signal. A digest of the protocol:
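Tissue Factor measured by ELISA, 24 h after treatment of primary HUVEC in the BioMAP 3C setting.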

A short description of test [11]: BSK_3C_uPAR: BioMAP Diversity Plus: 3C Assay for Urokinase-type plasminogen activator receptor (uPAR) Biomarker Activity (AID 2282998). The conditions noted are these: BioMAP 3C HUVEC, uPAR biomarker ELISA; actives raise or lower the signal. A digest of the protocol:
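Primary human umbilical vein endothelial cells, 3C system; surface uPAR measured by ELISA 24 h after dosing. Cytotoxicity via SRB total protein in parallel cultures; bidirectional fit against DMSO.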
On the technique in general: In an ELISA, binding on a coated surface is turned into a signal by an enzyme label.

Test [12] is described as follows: BSK_3C_VCAM1: BioMAP Diversity Plus: 3C Assay for Vascular cell adhesion molecule 1 (VCAM1) Biomarker Activity (AID 2282999). The conditions noted are these: BioMAP 3C HUVEC, VCAM1 ELISA, cytokine-stimulated; actives raise or lower the signal. A digest of the protocol:
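Activity fitted in both directions relative to DMSO, with ELISA measurement of the surface marker on primary HUVEC (3C) at 24 h post-treatment; parallel SRB staining (0.1% SRB, TCA-fixed, 560 nm) flagged overt cytotoxicity.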

Test [13] can be described thus: BSK_4H_Eotaxin3: BioMAP Diversity Plus: 4H Assay for Eotaxin 3 Biomarker Activity (AID 2283000). The note with it: primary human endothelial cells (HUVEC); actives raise or lower the signal. A digest of the protocol:
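Eotaxin-3 (CCL26) levels were measured by ELISA in HUVEC primary cultures 24 h post-dosing. Gain or loss of signal was fitted in both directions, with DMSO serving as baseline and negative control.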

Test [14] concerns the target human Peroxisome Proliferator-activated Receptor alpha (PPARa), PPARA (gene 5465) (UniProt Q07869). Briefly: ATG_PPARa_TRANS: Attagene TRANS-FACTORIAL HepG2 Assay for human Peroxisome Proliferator-activated Receptor alpha (PPARa) (AID 2283001; active = hit-call score of the fitted dose curve at least 0.9, where 1 is the maximum). A digest of the protocol: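 Reporter transcripts quantified by RT-PCR plus capillary electrophoresis after 24 h treatment, fitted upward relative to DMSO. Cells: human HepG2 transiently carrying multiple GAL4-UAS reporter units driven by NR-Gal4 chimeras.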

Test [15] has as its target human Peroxisome Proliferator-activated Receptor delta (PPARd), PPARD (gene 5467) (UniProt Q03181). Kind of test: ATG_PPARd_TRANS: Attagene TRANS-FACTORIAL HepG2 Assay for human Peroxisome Proliferator-activated Receptor delta (PPARd) (AID 2283002; active = hit-call score of the fitted dose curve at least 0.9, where 1 is the maximum). A digest of the protocol:
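Cell-based TRANS reporter: HepG2, transient MRTU transfection, 24 h exposure. Readout = reporter mRNA (RT-PCR/CE, 6-FAM). Gain-of-signal fit vs DMSO control.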

Read-out in test [16]: Intercellular Adhesion Molecule 1 (ICAM1), ICAM1 (gene 3383)
Briefly: BSK_3C_ICAM1: BioMAP Diversity Plus: 3C Assay for Intercellular Adhesion Molecule 1 (ICAM1) Biomarker Activity (AID 2283003). The conditions noted are these: primary human endothelial cells (HUVEC); actives raise or lower the signal. A digest of the protocol:
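ELISA readout of ICAM1 in human umbilical vein endothelial cells in the 3C system, taken 24 h post-dose. Gain or loss of signal versus DMSO was fitted in both directions, with SRB total-protein staining run in parallel.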

Test [17] can be described thus: BSK_3C_Proliferation: Cell Proliferation Assessment in the BioMAP Diversity Plus: 3C Assay (AID 2283006).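 Also: potency may reflect either rise or fall in cell number versus DMSO.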 The note with it: primary human endothelial cells (HUVEC). A digest of the protocol: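 Proliferation as total protein: sulforhodamine B (0.1%) stain of TCA-fixed subconfluent human umbilical vein endothelial cells, absorbance 560 nm, 48 h after dosing. Activity fitted in both directions against DMSO baseline.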

Test [18] addresses human RAR-related Orphan Receptor beta (RORb), RORB (gene 6096) (UniProt Q92753). Kind of test: ATG_RORb_TRANS: Attagene TRANS-FACTORIAL HepG2 Assay for human RAR-related Orphan Receptor beta (RORb) (AID 2283010; active = hit-call score of the fitted dose curve at least 0.9, where 1 is the maximum). A digest of the protocol:
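Read-out is reporter mRNA induction, quantified by RT-PCR with fluorescent capillary electrophoresis, 24 h post-dose in transiently transfected HepG2 expressing exogenous NR-Gal4 chimera. Activity fitted upward versus DMSO.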

In test [19] the target is human RAR-related Orphan Receptor gamma (RORg), RORC (gene 6097) (UniProt P51449). Kind of test: ATG_RORg_TRANS: Attagene TRANS-FACTORIAL HepG2 Assay for human RAR-related Orphan Receptor gamma (RORg) (AID 2283011; active = hit-call score of the fitted dose curve at least 0.9, where 1 is the maximum). A digest of the protocol: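 HepG2 cells transiently transfected with GAL4-UAS reporter units and chimeric RORg-Gal4 construct; after 24 h chemical exposure, reporter mRNA measured by RT-PCR with fluorescent capillary electrophoresis, gain of signal fitted against DMSO.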
human RAR-related Orphan Receptor gamma (RORg), RORC (gene 6097), sequence (P51449 whole entry, looked up, the tested form may be a part): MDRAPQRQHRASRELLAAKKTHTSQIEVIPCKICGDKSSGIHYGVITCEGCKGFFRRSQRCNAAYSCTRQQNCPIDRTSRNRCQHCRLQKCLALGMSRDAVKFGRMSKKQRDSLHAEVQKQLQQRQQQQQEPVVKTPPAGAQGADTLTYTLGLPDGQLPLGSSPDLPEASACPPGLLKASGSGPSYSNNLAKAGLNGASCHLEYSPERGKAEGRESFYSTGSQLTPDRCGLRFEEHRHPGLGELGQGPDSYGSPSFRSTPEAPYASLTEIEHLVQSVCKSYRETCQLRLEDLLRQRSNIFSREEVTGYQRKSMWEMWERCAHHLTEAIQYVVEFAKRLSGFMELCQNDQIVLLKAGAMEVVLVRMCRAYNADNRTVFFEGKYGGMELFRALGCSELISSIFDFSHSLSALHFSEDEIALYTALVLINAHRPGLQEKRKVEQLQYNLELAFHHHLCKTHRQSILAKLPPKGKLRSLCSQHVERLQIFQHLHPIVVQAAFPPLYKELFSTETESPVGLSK

Test [20] addresses Retinoic acid receptor alpha (Homo sapiens) (UniProt P10276). Briefly: ATG_RARa_TRANS: Attagene TRANS-FACTORIAL HepG2 Assay for human Retinoic Acid Receptor alpha (RARa) (AID 2283005; active = hit-call score of the fitted dose curve at least 0.9, where 1 is the maximum). A digest of the protocol: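 Reporter transcripts, measured by RT-PCR with fluorescent labeling and capillary electrophoresis after 24 h dosing, reflect activity of an exogenous human RARa–GAL4 fusion in transiently transfected HepG2. Fitted for increase relative to DMSO.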

Values joined by “and” are separate entries in the source; they are usually repeats but may differ in a detail not shown here. Equal entries are not always repeated. Inconclusive results are not listed. Where a structure was tested more than once in an assay, its records may differ in their call. Active and inactive are the calls of the source. The calls were made as follows, unless noted: active = hit-call score of the fitted dose curve at least 0.9, where 1 is the maximum; inactive = score below 0.9.

Cellular tumor antigen p53 (Homo sapiens), sequence (P04637 whole entry, looked up, the tested form may be a part): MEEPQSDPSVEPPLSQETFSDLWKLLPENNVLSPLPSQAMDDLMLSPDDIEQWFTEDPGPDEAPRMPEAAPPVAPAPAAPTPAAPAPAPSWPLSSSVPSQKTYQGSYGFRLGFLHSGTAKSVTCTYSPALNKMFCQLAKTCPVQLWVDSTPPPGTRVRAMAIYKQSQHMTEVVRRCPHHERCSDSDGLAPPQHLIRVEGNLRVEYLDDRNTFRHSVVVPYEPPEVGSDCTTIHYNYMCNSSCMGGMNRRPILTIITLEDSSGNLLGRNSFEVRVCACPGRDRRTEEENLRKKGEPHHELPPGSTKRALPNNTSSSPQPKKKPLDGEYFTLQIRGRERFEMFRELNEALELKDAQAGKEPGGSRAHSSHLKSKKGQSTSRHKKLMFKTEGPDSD
human RAR-related Orphan Receptor beta (RORb), RORB (gene 6096), sequence (Q92753 whole entry, looked up, the tested form may be a part): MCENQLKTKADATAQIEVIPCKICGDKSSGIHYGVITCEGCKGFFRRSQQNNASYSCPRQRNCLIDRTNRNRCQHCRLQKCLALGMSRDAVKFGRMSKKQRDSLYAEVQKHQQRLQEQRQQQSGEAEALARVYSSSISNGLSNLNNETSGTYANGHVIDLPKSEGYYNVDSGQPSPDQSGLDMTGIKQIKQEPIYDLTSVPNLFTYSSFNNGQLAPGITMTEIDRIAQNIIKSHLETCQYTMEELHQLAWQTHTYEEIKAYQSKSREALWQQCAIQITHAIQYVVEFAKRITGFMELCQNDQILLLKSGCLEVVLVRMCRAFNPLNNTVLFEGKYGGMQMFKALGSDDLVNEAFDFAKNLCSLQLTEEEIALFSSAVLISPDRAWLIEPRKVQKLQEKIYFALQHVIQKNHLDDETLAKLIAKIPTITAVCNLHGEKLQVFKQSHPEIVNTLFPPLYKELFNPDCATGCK
human Retinoic Acid Receptor gamma (RARg), RARG (gene 5916), sequence (P13631 whole entry, looked up, the tested form may be a part): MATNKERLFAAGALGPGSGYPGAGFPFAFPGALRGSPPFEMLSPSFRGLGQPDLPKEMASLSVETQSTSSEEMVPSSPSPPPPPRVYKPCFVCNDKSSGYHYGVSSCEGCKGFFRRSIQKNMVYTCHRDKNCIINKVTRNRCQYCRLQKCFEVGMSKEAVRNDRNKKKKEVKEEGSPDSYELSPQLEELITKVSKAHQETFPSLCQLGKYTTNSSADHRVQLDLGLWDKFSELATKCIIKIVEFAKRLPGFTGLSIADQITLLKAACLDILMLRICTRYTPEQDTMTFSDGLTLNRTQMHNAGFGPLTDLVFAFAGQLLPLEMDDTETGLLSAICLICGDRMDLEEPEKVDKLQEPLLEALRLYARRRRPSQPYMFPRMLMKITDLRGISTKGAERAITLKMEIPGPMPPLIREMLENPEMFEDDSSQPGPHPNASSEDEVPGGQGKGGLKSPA
Retinoic acid receptor RXR-alpha (Homo sapiens), sequence (P19793 whole entry, looked up, the tested form may be a part): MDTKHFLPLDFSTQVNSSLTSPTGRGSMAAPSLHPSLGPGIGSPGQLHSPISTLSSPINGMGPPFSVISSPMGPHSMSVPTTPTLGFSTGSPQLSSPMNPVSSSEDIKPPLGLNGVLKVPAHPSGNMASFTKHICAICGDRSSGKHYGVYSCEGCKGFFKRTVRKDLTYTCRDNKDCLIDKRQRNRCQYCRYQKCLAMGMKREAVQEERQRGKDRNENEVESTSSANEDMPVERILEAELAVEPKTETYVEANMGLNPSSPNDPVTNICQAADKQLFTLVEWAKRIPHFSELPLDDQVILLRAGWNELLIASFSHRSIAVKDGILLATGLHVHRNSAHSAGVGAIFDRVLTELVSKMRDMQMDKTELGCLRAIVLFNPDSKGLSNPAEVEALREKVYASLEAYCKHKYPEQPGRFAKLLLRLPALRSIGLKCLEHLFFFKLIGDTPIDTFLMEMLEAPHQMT
Myc proto-oncogene protein (Homo sapiens), sequence (P01106 whole entry, looked up): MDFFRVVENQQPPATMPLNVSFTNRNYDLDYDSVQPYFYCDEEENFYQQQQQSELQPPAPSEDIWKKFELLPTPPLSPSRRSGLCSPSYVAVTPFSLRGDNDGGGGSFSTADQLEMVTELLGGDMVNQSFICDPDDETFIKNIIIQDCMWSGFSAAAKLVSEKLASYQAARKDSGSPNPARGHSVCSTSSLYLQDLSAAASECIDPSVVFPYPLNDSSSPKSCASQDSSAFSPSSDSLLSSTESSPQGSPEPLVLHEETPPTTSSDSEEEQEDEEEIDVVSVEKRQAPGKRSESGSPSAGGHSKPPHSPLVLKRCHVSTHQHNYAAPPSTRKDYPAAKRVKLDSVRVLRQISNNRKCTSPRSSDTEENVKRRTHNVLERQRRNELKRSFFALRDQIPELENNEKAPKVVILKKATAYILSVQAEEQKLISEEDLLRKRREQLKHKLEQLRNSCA
human Peroxisome Proliferator-activated Receptor delta (PPARd), PPARD (gene 5467), sequence (Q03181 whole entry, looked up): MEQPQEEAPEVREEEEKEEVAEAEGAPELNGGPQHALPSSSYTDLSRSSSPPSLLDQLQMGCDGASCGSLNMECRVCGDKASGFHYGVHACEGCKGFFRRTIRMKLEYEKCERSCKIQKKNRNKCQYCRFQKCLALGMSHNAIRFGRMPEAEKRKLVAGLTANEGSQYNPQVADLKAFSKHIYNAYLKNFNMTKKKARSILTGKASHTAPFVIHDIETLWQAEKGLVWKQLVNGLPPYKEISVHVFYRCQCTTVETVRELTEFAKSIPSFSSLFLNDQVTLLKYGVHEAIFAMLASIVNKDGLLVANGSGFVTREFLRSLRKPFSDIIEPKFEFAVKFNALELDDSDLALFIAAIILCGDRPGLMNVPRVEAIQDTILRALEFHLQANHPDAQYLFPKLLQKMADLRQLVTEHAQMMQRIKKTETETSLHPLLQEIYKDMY
Nuclear receptor subfamily 1 group I member 2 (Homo sapiens), sequence (O75469 whole entry, looked up, the tested form may be a part): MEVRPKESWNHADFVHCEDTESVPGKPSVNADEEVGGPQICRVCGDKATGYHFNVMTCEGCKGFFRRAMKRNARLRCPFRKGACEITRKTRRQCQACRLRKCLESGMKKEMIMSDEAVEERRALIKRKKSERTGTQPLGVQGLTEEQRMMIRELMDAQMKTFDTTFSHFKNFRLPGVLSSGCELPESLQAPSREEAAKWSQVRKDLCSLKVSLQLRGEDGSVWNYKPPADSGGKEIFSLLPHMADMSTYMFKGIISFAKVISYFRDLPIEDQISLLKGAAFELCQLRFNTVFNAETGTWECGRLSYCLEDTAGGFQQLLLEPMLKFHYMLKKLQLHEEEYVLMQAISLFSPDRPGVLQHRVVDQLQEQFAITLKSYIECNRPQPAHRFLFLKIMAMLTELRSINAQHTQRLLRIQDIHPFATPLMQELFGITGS
human Peroxisome Proliferator-activated Receptor alpha (PPARa), PPARA (gene 5465), sequence (Q07869 whole entry, looked up, the tested form may be a part): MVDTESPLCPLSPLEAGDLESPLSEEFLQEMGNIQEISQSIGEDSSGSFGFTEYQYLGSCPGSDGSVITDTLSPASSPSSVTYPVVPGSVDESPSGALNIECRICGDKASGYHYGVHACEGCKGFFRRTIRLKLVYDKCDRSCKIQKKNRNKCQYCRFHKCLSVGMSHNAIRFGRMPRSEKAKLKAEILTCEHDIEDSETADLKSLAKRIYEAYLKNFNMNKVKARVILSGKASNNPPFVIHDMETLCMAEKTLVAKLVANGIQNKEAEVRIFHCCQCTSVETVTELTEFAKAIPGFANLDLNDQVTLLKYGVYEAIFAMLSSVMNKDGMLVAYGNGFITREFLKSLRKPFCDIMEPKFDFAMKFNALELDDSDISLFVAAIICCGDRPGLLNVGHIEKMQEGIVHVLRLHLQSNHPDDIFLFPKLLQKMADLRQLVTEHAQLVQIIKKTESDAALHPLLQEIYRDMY

As for `Fc1ccc(C2(Cn3cncn3)OC2c2ccccc2Cl)cc1` (configuration not stated), the outcome in test [1], in [2], in test [4], in test [5], in test [7] and in test [8] was inactive. The AC50 in [3] is 44.7 µM (active); in [6], 2.24 µM (active).
Regarding `CC(=O)C(Cl)C(=O)N(C)C` (configuration not stated), the compound was classed as inactive in test [1], in [4], in [14], in test [15], in test [16] and in [6]. Besides, the compound was classed as inactive in [18], in test [19] and in test [8]. Besides, the AC50 was 25.9 µM (active) in test [3]; 178 µM (active) in test [9]; 5.13 µM (active) in [10]; 30.1 µM (active) in test [11]; 20 µM (active) in test [12]; 21.6 µM (active) in [13]. The AC50 in test [17] is 20 µM (active).
For `O=CC=O`, the outcome in test [1], in test [3], in test [4], in test [14], in test [15] and in test [18] was inactive. In addition, the compound was classed as inactive in [19] and in test [8].
For `O=C(O)Cc1ccccc1`, the outcome in test [1], in test [2], in test [4], in [20], in test [6] and in [18] was inactive. Moreover, the outcome in test [8] was inactive. For the same compound, the AC50 in test [3] is 25.9 µM (active).
As to `Nc1ccc(-c2ccc(N)c(Cl)c2)cc1Cl`, the outcome in [1], in [9], in test [10], in test [12], in test [14] and in [16] was inactive. The compound was called inactive in [18] and in test [8]. Further, the AC50 in test [3] was 2.66 µM (active); in test [4] it was 5.49 µM (active); in test [11] it was 6.24 µM (active); in test [13] it was 1.93 µM (active); in [17] it was 1.84 µM (active); in test [6] it was 13.2 µM (active).
`C1CCC(NC2CCCCC2)CC1`: the compound was called inactive in [1], in test [3], in test [4], in [9], in [14] and in [20]. For the same compound, the result in [5], in test [6], in [7] and in [8] was inactive.
Consider `CCC1(c2ccc(N)cc2)CCC(=O)NC1=O` (configuration not stated), for which the result in test [1], in test [3], in [4], in test [5], in [6] and in test [19] was inactive. Also, the compound was called inactive in test [8].
Consider `Oc1cccc2cccnc12`, for which the compound was classed as inactive in test [1], in test [4], in [9], in [10], in test [11] and in test [14]. In addition, the outcome in test [15], in [16], in [5], in test [6], in [18] and in test [8] was inactive. Moreover, the AC50 in test [3] was 15.3 µM (active) and 1.64 µM (active); in test [4], 167 µM (active); in test [12], 10.4 µM (active); in [13] it was 2.69 µM (active); in [17] it was 4.78 µM (active).
As to `Cc1ccc2ccccc2c1C`, the outcome in [1], in test [4], in test [14], in test [15], in [5] and in test [6] was inactive. Moreover, the outcome in test [7], in test [18] and in [8] was inactive.

By AC50 is commonly meant the midpoint of the concentration-response curve, whichever way the signal moves.
